This is an account of results in PubChem BioAssay AID2017 (National Center for Advancing Translational Sciences (NCATS), 2009).

Inconclusive results are not listed. Calls of active or inactive are those of the source. Calls come from the whole dose curve; as a rule, active = well fitted curve in the direction sought with a large enough effect; inconclusive = small, poorly fitted or top-dose-only effect, or another doubt; inactive = no such curve, though single readings can be large or run the other way.

The target in this assay is 4-diphosphocytidyl-2-C-methyl-D-erythritol kinase, chloroplastic (Arabidopsis thaliana) (UniProt O81014). As to the kind of experiment: Confirmatory Assay for Inhibitors of Human Galactokinase (GALK): CDP-Me assay counterscreen. The following applies: ATP depletion, Kinase-Glo luminescence. The essentials: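 CMK (0.25 ug/mL) with 15 uM ATP and 30 uM CDP-ME in 20 mM HEPES pH8.0, 5 mM MgCl2, 40 mM KCl, 1 mM DTT, 0.01% BSA; 1 h room temperature. Residual ATP read by Kinase-Glo Plus luminescence.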
In general terms: Counterscreens check selectivity or assay interference.

4-diphosphocytidyl-2-C-methyl-D-erythritol kinase, chloroplastic (Arabidopsis thaliana), sequence (O81014 whole entry, looked up): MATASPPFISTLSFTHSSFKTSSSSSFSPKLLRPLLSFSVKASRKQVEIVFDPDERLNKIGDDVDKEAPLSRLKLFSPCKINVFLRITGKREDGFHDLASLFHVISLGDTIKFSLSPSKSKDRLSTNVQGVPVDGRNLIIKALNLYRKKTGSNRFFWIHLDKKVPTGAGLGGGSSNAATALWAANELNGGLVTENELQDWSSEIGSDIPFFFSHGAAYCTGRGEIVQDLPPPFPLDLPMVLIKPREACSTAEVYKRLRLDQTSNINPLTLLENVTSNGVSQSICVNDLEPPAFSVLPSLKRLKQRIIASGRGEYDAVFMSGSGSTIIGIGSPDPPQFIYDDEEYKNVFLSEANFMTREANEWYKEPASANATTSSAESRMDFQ

On to `Cc1cc2c(C(C)C)c(O)c(O)c(C=O)c2c(O)c1-c1c(C)cc2c(C(C)C)c(O)c(O)c(C=O)c2c1O`, for which the Potency was 47.3 µM (active).
